Shown are actives, neighbours in structure and some others; about 5.9% of the full set was active somewhere.
HepG2 viability: qHTS for Inhibitors of TGF-b: Cytotox Counterscreen; hit rate 0.76% among 410,000; AID 588856, 2011; Potency, µM (doses to about 46.1 µM), without a hit: top-dose activity change, negative = cytotoxicity, usual class: cytotoxic; HepG2 CAGA-GFP viability, ATP luminescence, 18 h
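CellTiter-Glo luminescence gave cytotoxicity after 18 hours at 37 degrees C. The cells were HepG2 CAGA-GFP in 1% FBS DMEM, stimulated with 500 pg/mL TGF-beta after compound addition. %Activity was normalised to no-cell wells (complete cell-killing) and DMSO (no toxicity), and curves were fitted and classified.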
KB-V1 cytotox: qHTS assay for MDR1-selective chemotherapeutics: Primary screen using the drug-selected MDR subline cells KB-V1 | AID 1347076, 2019 | hit rate 3.4% among 400,000 | Potency, µM (series often up to 46.1 µM), usual class: cytotoxic | KB-V1 MDR cells viability, CellTiter-Glo, 72 h; also: % is scaled to controls: 0 for no effect and ±100 for the full control effect; nearly all actives have a fitted effect of over 60% in size
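Compound-treated KB-V1 multidrug-resistant cells, 72 h, 37 degrees C; viability by CellTiter-Glo. Fitted qHTS curves give the values.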
KB-3-1 tox: qHTS assay for MDR1-selective chemotherapeutics: Primary screen using the parental adenocarcinoma cell KB-3-1. AID 1347075, 2019. KB-3-1 viability, CellTiter-Glo ATP luminescence, 72 h. Potency, µM (highest dose often 46.1 µM), most hits filed as cytotoxic. hit rate 1.4% among 400,000; also: % is scaled to controls: 0 for no effect and ±100 for the full control effect; nearly all actives have a fitted effect of over 60% in size
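Using CellTiter-Glo luminescence, growth of non-resistant KB-3-1 adenocarcinoma cells is assessed 72 h after pin-tool compound addition at 37 °C. Normalized responses across the concentration series yield fitted curves.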
ATXN2 expr inh: Primary qHTS for Inhibitors of ATXN expression | HEK-293 ATXN2-luciferase reporter, luminescence, 24 h | Potency, µM (highest dose often 57 µM), without a hit: at the highest dose activity change, negative = inhibition, hits mostly inhibitors | hit rate 0.72% among 360,000 | AID 1745845, 2022; also: % is scaled to controls: 0 for no effect and ±100 for the full control effect; nearly all actives have a fitted effect of over 55% in size
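qHTS (up to 57 uM final) was run with 24 h compound exposure of reporter cells at 37 °C. Each well was multiplexed: SteadyGlo luminescence measured ATXN2-luciferase expression after a fluorogenic Gly-Phe-AFC viability readout (25 uM final).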
TGFb SMAD3 inh: qHTS for Inhibitors of TGF-b | HepG2 CAGA-GFP TGF-b/SMAD3 reporter, GFP fluorescence, 18 h; TGF-beta stimulated, 500 pg/mL final | AID 588855, 2011 | hit rate 1.2% among 410,000 | Potency, µM (top dose mostly 46.1 µM), without a hit: top-dose activity, negative = inhibition, hits mostly inhibitors; also: % is scaled to controls: 0 for no effect and ±100 for the full control effect; nearly all actives have a fitted effect of over 65% in size
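First, reporter cells (HEPG2 CAGA-GFP) rested 2 h at 37 degrees C. Next, compounds were pinned in and TGF-beta added to 500 pg/mL final. After 18 h, GFP was imaged per cell and summed per well.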
ATXN viability: Viability Counterscreen for Primary qHTS for Inhibitors of ATXN expression; hit rate 0.49% among 400,000; Potency, µM (series often up to 56.7 µM), hits mostly cytotoxic; S2 cells (HEK-293 line with an ATXN2-luciferase reporter) viability, CellTiter-Fluor protease fluorescence, 24 h; also: nearly all actives have a fitted effect of over 40% in size
Numbers without * were called inactive; i = inactive; ? = inconclusive; . = not tested or not shown; [ ] = dose if it differs, or a comment. Calls follow the shape of the dose curve; as a rule, active = well fitted curve in the direction sought with a large enough effect; inconclusive = small, poorly fitted or top-dose-only effect, or another doubt; inactive = no such curve, though single readings can be large; an effect the other way counts as inactive or inconclusive. Potency is read from the fitted curve at half-maximal effect.

SMILES	HepG2 viability	KB-V1 cytotox	KB-3-1 tox	ATXN2 expr inh	TGFb SMAD3 inh	ATXN viability
Nc1ncn([C@@H]2O[C@H](CO)[C@@H](O)[C@@H]2O)c(=O)n1	.	.	.	5.44µM*	.	.
O=C(NCc1ccc(Cl)cc1)c1noc2c1CCCCC2	0.0%	20.6µM*	i	6.0%	-3.9%	i
Cc1c(C(=O)Nc2cccc(Cl)c2)oc2ccc(S(=O)(=O)N(C)C3CCCCC3)cc12	2.9%	.	.	.	?	.
O=S1(=O)C=C(SCc2ccccc2)Nc2ccccc21	-16.4%	18.4µM*	?	16.9%	0.7%	i
COc1ccccc1-n1cc(C(=O)c2cc(Cl)ccc2O)cc(C#N)c1=O	6.6%	i	i	-2.0%[11.3 µM]	20.5%	i
Cc1nc(S(=O)(=O)c2ccc(Cl)cc2)nc2c1CCC2	-5.0%	14.6µM*	i	-10.2%	-1.7%	i
CCN1C(=NCc2cccc(Cl)c2)N[C@@H](c2cccc(C(F)(F)F)c2)C(C(=O)OC)=C1C	-79.2%	i	i	.	14.1µM*	.
COc1ccc(N2C(=O)/C(=C\c3ccco3)N=C2SCC(=O)NC(C)(C)C)cc1Cl	-3.0%	?	?	-1.8%	-28.5%	i
COCCN1C(=O)c2[nH]nc(-c3ccccc3O)c2C1c1ccc(OCc2ccccc2)c(OC)c1 (stereo not given)	-73.1%	.	.	.	?	.
Cc1cccc(-c2nn(-c3ccccc3)cc2C(=O)N2CCN(C3CCS(=O)(=O)C3)CC2)c1 (stereo not given)	-4.4%	16.4µM*	i	10.3%	-6.9%	i
Cc1ccc(CS(=O)(=O)c2ncc(Cl)c(C(=O)Nc3nc4ccc(C)cc4s3)n2)cc1	-51.0%	i	i	?	-27.6%	.
CCCc1c(C)c2cc(C)ccc2[nH]c1=O	-11.4%	4.11µM*	?	4.1%	4.0%	i
COc1ccc(OCCN2CCC(C(=O)NC(c3ccc(F)cc3)c3ccc4ccccc4n3)CC2)cc1 (stereo not given)	11.2µM*	i	?	?	20µM*	?
CCC(C)N1C(=O)/C(=C/c2c(NCCCOC(C)C)nc3c(C)cccn3c2=O)SC1=S (stereo not given)	0.2%	6.51µM*	i	-19.9%	196.7%	?
COc1ccc(-c2nnc(SCc3cc(C)cc(C)c3)o2)cc1	2.5%	20.6µM*	i	3.1%	-11.5%	?
Cc1ccc(F)cc1NC(=O)Cn1c(=O)nc(-c2ccccc2F)c2cc(Cl)ccc21	-7.0%	.	.	.	-18.7%	.
O=C(Nc1ccon1)c1cc(-c2ccccc2)nc2ccccc12	0.8%	?	i	-17.2%	12.9%	i
Cc1ccc(Nc2cc(C)nc3c(C)cccc23)cc1	-21.2%	8.2µM*	?	-4.0%	?	i
COc1cc(-c2nnc(CSc3nnc(Nc4ccc(C(C)C)cc4)s3)o2)cc(OC)c1OC	-36.8%	20.6µM*	i	-59.0%	?	?
c1ccc(CN=C(NCc2ccccc2)NCc2ccccc2)cc1	22.4µM*	i	?	?	?	i
CC1(c2ccccc2)CC(C)(C)N(C(=O)CSc2nnc(N)s2)c2ccccc21 (stereo not given)	30.0%	16.4µM*	i	?	?	?
O=C(/C=C/c1ccc2c(c1)OCO2)NCCSCc1c(Cl)cccc1Cl	-4.4%	?	i	-16.9%	?	i
CCN(CC)CCCN=C1N[C@@H](c2cccc(C(F)(F)F)c2)C(C(=O)OC)=C(C)N1CC	-113.3%	i	?	?	?	22.4µM*
CCn1cc(C(=O)NCC(C)C)c(=O)c2cc(F)c(N3CCN(C(=O)c4ccco4)CC3)cc21	4.4%	16.4µM*	i	5.5%	22.9%	i
CC(C)(C)n1ncc2c(=O)n(Cc3ccccc3F)cnc21	-17.2%	.	.	.	-7.4%	.
SMILES	HepG2 viability	KB-V1 cytotox	KB-3-1 tox	ATXN2 expr inh	TGFb SMAD3 inh	ATXN viability
CC(C)CC(=O)NCCc1ccncc1	2.82µM*	i	i	-13.4%	-18.1%	i
Cc1sc2ncnc(N3CCC(C(=O)Nc4ccc(Cl)cc4Cl)CC3)c2c1C	-33.9%	i	i	?	?	i
COC(c1ccc2c(c1)CN(C(=O)Cn1nc(C)c3ccccc3c1=O)CCO2)C1CCCCC1 (stereo not given)	.	.	.	.	.	i
NC(=O)c1ccc(-c2nc(-c3ccc4c(c3)OCCO4)c(-c3ccccn3)[nH]2)cc1	.	.	.	-31.5%	.	.
CN(C(=S)Oc1ccc(C(=O)Nc2ccccc2)cc1)c1ccccc1	5.0%	2.91µM*	?	-6.2%	?	i
COc1ccc(CN2C(=O)CCC2(C)C(=O)NC2CCCCCC2)cc1 (stereo not given)	-19.7%	14.6µM*	i	-1.8%	7.3%	i
CCOc1ccccc1-n1ccnc(NCc2ccc(F)cc2)c1=O	-4.1%	?	i	-9.1%	1.7%	?
CN(C)c1ccc(/C=C/C=C2/SC(=S)N(c3ccccc3)C2=O)cc1	-15.7%	?	i	1.7%	-1.5%	15.8µM*
CCn1c(-c2csc(C(C)C)c2)n[nH]c1=S	-3.9%	20.6µM*	i	9.7%	-23.5%	i
Cc1cccc(-n2c(Cc3ccccc3)nnc2SCc2ccc([N+](=O)[O-])cc2)c1	-28.3%	7.31µM*	?	-11.8%	?	i
CC(=O)OCCCNc1cc(Sc2nc3ccccc3s2)c2nonc2c1[N+](=O)[O-]	-4.4%	i	i	15.8µM*	?	.
CCOc1cc(-c2cc(-c3ccc(C)cc3)nc(N)c2C#N)ccc1O	-89.8%	8.2µM*	5.8µM*	?	?	?
COc1cc(OC)c(OC)cc1CNC(=O)c1ccc(COc2ccccc2)cc1	6.7%	11.6µM*	?	-13.3%	-3.5%	i
CCN1CCC(N(Cc2ccc(F)cc2)C(=O)Nc2ccc(C)c(F)c2)CC1	-48.4%	.	.	.	.	.
O=C(Nc1ccc(F)cc1F)c1ccc(S(=O)(=O)N2CCCCC2)cc1	-8.2%	.	.	-2.8%	0.5%	i
COc1ccc(C2(CNC(=O)C(=O)Nc3ccc(F)cc3)CCCC2)cc1OC	-35.3%	i	?	13.6%	0.0%	i
COC(=O)c1sccc1NC(=O)c1cccs1	2.5%	i	i	.	5.1%	i
Cc1oc2ccc(OCC(N)=O)cc2c1C(=O)OC(C)C	-14.2%	?	23.1µM*	-4.4%	-2.0%	i

Compound activity from PubChem.
